Assay outcomes from PubChem.
MCF10A rereplic: DNA re-replication induction in MCF 10a cells; MCF 10A DNA re-replication, Hoechst nuclear intensity, 48 h; Potency, µM (titrated, usually from 46.1 µM), for the others: at the highest dose activity, positive = re-replication, actives largely listed as activators; 350,000 compounds, 2.9% hits; AID 624296; also: potency is read from the fitted curve at half-maximal effect; % of control where 0% means no effect; nearly all actives have a fitted effect of over 50% in size
Gal4-VP16 FLuc: inhibits Gal4-VP16 luciferase reporter, ROR gamma counter-screen. Drosophila S2 Gal4-VP16 UAS-luciferase, luminescence, 20 h. Potency, µM (highest dose often 53.6 µM), inactives show top-dose activity, negative = inhibition, most hits filed as inhibitors. 310,000 compounds, 3.5% hits. AID 2546;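 also: Gal4-VP16 expression switched on by copper sulfate through the metallothionein promoter; potency is read from the fitted curve at half-maximal effect; % is scaled to controls: 0 for no effect and ±100 for the full control effect; nearly all actives have a fitted effect of over 50% in size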
BCR signal inh: chronic active BCR signaling inhibition. ABC-DLBCL IkBa-CBG/CBR reporter, luminescence ratio, 4 h. 340,000 compounds, 0.05% hits. Potency, µM (highest dose often 46.1 µM), for inactives: top-dose activity change, negative = inhibition, most hits filed as inhibitors; active = well fitted inhibition curve with a large enough effect in the signal ratio, with a control signal flat, not every such curve was filed as active; inconclusive = small, poorly fitted or top-dose-only effect, or effect the other way, or a change in a side signal; the % refers to the signal ratio;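 also: potency is read from the fitted curve at half-maximal effect; plate controls were basal doxycycline-induced cells for no effect and cells given 10 µM MG132 for full effect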
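TMD8 ABC-DLBCL cells carrying doxycycline-inducible green luciferase fused to IkappaBalpha plus unfused red luciferase were exposed to compounds (up to 46 uM) for 4 hrs at 37C. Activity came from the overlap-corrected green/red luminescence ratio.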
RORgamma inh: blocks mouse ROR gamma transcriptional activity; P51450; Potency, µM (titrated, usually from 53.6 µM), without a hit: at the top dose activity change, negative = inhibition, most hits filed as inhibitors; 310,000 compounds, 5.4% hits; Drosophila S2 Gal4-RORgamma UAS-luciferase reporter, 20 h; also: potency is read from the fitted curve at half-maximal effect; % is scaled to controls: 0 for no effect and ±100 for the full control effect; nearly all actives have a fitted effect of over 60% in size
Target sequence (P51450 whole entry, looked up, the tested form may be a part): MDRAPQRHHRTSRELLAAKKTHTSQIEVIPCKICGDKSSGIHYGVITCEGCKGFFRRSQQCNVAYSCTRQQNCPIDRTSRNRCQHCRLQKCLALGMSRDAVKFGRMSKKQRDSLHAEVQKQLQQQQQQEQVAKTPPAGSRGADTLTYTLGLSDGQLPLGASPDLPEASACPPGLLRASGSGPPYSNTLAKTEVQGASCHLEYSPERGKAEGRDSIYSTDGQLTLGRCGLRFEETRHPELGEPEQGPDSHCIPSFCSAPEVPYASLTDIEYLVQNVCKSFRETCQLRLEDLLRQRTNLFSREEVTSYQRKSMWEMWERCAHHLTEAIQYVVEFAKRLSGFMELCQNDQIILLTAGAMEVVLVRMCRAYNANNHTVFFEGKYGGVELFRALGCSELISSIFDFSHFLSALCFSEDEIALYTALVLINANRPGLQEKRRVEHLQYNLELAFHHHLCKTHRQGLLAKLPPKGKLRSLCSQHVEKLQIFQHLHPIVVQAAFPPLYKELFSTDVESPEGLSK
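A Gal4/UAS one-hybrid system in insect cells: metallothionein-promoter Gal4–ROR gamma fusion plus Photinus luciferase reporter. Copper sulfate 700 uM final, 20 hr ambient incubation, luminescent detection after 10 min with reagent.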
SW480 rerep: induces DNA re-replication in SW480 colon adenocarcinoma cells | SW480 DNA re-replication, Hoechst DNA content imaging, 48 h | AID 624297 | Potency, µM (titrated, usually from 46.1 µM), inactives show at the top dose re-replication activation, usual class: activators | 340,000 compounds, 1.8% hits; also: potency is read from the fitted curve at half-maximal effect; % of control where 0% means no effect; nearly all actives have a fitted effect of over 55% in size
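250 cells/well; 23 nL cpd via pin tool; 48 hr, 37 C, 5% CO2; Hoechst 40 min; imager read of total nuclear intensity, ex 405/em 500-530 nm.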
Giardia killer: Giardia lamblia killing; Giardia lamblia trophozoite viability; activity change, % at 7.66 µM, hits read low; 340,000 compounds, 0.15% hits; AID 540267; in the data active = activity change below about -80%; inconclusive = between about -30% and that limit;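 also: parasites exposed to compound for two days anaerobically before the ATP read; % is scaled to controls: 0 for no effect and ±100 for the full control effect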
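Compounds were tested on trophozoites seeded at 100 cells/well and held 48 hrs at 37 deg C anaerobically. An ATP-based luminescent kit measured the remaining live cells.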
Starred values were filed as active, the others as inactive; ? = inconclusive; nt = not tested or not shown; [ ] = dose if it differs, or a comment. In the library only some 8.3% were active in any assay of this set; here they are far more common. Unless noted, calls follow the shape of the dose curve; as a rule, active = well fitted curve in the direction sought with a large enough effect; inconclusive = small, poorly fitted or top-dose-only effect, or another doubt; inactive = no such curve, though single readings can be large; an effect the other way counts as inactive or inconclusive.

SMILES	MCF10A rereplic	Gal4-VP16 FLuc	BCR signal inh	RORgamma inh	SW480 rerep	Giardia killer
CCOc1ccc(-n2c(-c3ccccc3)c[n+]3c2CCC3)cc1	3%	8.9µM*	1%	?	16%	7
C/C(CCS(=O)(=O)c1ccccc1)=N/O	?	6%	7%	7%	-14%	-6
COc1ccc(/C=c2\s/c(=C/C(=O)c3ccc(C)cc3)[nH]c2=O)c(OC)c1	4.1µM*	-79%	?	?	?	22
NNC(=O)CCn1c2ccccc2c2ccccc21	12µM*	2%	-16%	-27%	86%	3
O=C(Nc1nccs1)c1ccc(F)c(S(=O)(=O)N2CCOCC2)c1	-9%	-24%	?	-29%	-26%	-17
COc1ccc(C(=O)N(C)c2ccccc2C(=O)NCCc2ccccc2)cc1	1%	-4%	1%	8%	26%	33
CCn1c(NC(=S)Nc2ccccc2)nc2ccccc21	-183%[0.0737 µM]	2.8µM*	?	4.5µM*	2%	-5
Cc1ccsc1/C=N\NC(=O)Cn1nnc2ccccc21	?	?	-7%	14µM*	18µM*	-3
Cc1occc1-c1nc(-c2ccccn2)no1	?	?	-13%	13µM*	0%	-18
COc1ccc([C@]23Cc4ccccc4C(O2)C2=C(CCCC2=O)O3)cc1	nt	-2%[10 µM]	25%[9.22 µM]	-33%[10 µM]	nt	nt
FC(F)Oc1ccc(NC(=S)NCc2nc3ccccc3[nH]2)cc1	3%	-21%	5%	-43%	7%	0
Cc1ccc(-n2ncc3c(NCc4cccnc4)ncnc32)c(C)c1	?	18µM*	?	?	-2%	-1
C/C(=N\NC(N)=O)c1c(F)cccc1F	-5%	6%	7%	-1%	-15%	-5
Cc1cnc(NC(=O)CC(C)c2ccccc2)s1 (configuration not stated)	10µM*	-13%	4%	?	5.8µM*	-17
CCCOC(C(=O)OC1CCN(C)CC1)(c1ccccc1)c1ccccc1	?	1%	nt	-25%	?	nt
CCN(CC)c1ccc(C(=C2C=CC(=[N+](CC)CC)C=C2)c2ccc(N(CC)CC)cc2)cc1	?	nt	nt	nt	21µM*	-4
COc1ccc(C2NC(C(=O)O)CS2)cc1COCC(F)(F)F (configuration not stated)	-11%	-22%	-1%	?	11%	-1
COc1ccc(C(=O)N2CCN(C)C(=O)[C@@H]2C)cc1OC1CCN(C(C)=O)CC1	1%	2%	-9%	-4%	1%	7
NC(=S)NC1CC2C=CC1C2 (configuration not stated)	-6%	6%	3%	-21%	-22%	-20
C=CCn1c(=NC(=O)c2cc(Cl)sc2Cl)sc2cc(S(N)(=O)=O)ccc21	21µM*	?	9%	-3%	4%	6
COc1ccc(SCCN2CC[C@@H](C(C)(C)C)CCC2=O)cc1	9.2µM*	nt	?	nt	-4%	3
O=C(Nc1nccs1)C(NS(=O)(=O)c1ccc(Br)s1)c1ccccc1 (configuration not stated)	0%	?	?	11µM*	-6%	38
CCO/C=C/C(O)(CNC(=O)c1ccc(C(C)(C)C)cc1)C(F)(F)F (configuration not stated)	?	20µM*	?	-85%	?	6
O=C(CSC(=S)N1CCCC1)c1cc(Br)cc(Br)c1O	19%	?	?	?	5.2µM*	-20
CC(C)CN1CC[C@@]2(CCCN(C(=O)c3cnccn3)C2)C1	nt	-12%	nt	2%	nt	nt
SMILES	MCF10A rereplic	Gal4-VP16 FLuc	BCR signal inh	RORgamma inh	SW480 rerep	Giardia killer
COc1[nH]c(/N=C/c2ccco2)c(C#N)c1C#N	nt	nt	nt	nt	nt	-23
O=[N+]([O-])c1ccc(/C=N/N/C(=N/c2ccccn2)c2ccccn2)cc1	3%	-4%	-30%	11µM*	-5%	-9
C[n+]1cccc(C(=O)Nc2ccccc2)c1	-10%	-5%	3%	14%	-21%	33
O=C(CSc1c2c(nc3cc(Cl)ccc13)CCCC2)NCCCN1CCOCC1	23µM*	6%	?	-11%	?	-3
O=C(c1ccc(CSc2ccc(Cl)cc2)cc1)N1CCCC1	7%	1%	0%	?	-7%	-9
CCC(C)n1c(C)nc2c(c1=O)c1nc3ccccc3nc1n2CCC1=CCCCC1 (configuration not stated)	1%	0%	-1%	-19%	-3%	-9
CCC(C)(C)C1CCC2(CC1)NC(=O)N(CC(=O)N(C)CC(=O)Nc1ccccc1C(F)(F)F)C2=O (configuration not stated)	8%	-10%	?	25%	22%	-9
C=CCNc1oc(C2CCCC2)nc1C#N	-4%	nt	0%	nt	-11%	1
CCOC(=O)c1c(C)n(-c2ccc(C)cc2)c2ccc(OCC(O)CNCCCO)cc12 (configuration not stated)	?	?	-1%	7.1µM*	2%	-6
CC(C)(C)C1CCc2c(sc(NC(=O)c3cccs3)c2C(N)=O)C1 (configuration not stated)	5.6µM*	?	?	6%	?	-24
COc1cccc(/C=N/NC(=O)CNC(=O)c2ccncc2)c1O	-1%	?	-20%	16µM*	0%	10
COC(=O)CNC(=S)NC(=O)c1ccc(C(C)(C)C)cc1	?	-22%[10 µM]	1%	6.3µM*	-5%	2
Cc1ccc(NC(=O)CC2SC(=O)NC2=O)cc1 (configuration not stated)	13%	4.5µM*	0%	5µM*	-1%	-12
Cc1nn(-c2ccccc2Cl)c(Cl)c1/C=N/Nc1nc2ccccc2s1	5%	0.32µM*	0%	1µM*	2%	?
CCN(C(=O)CC(C)C)c1nnc(Cn2nnc3ccccc32)s1	10%	?	-1%	18%	?	-13
Fc1ccc(C2c3cccn3CCN2C(=S)Nc2cccc(F)c2)cc1 (configuration not stated)	16%	-66%	?	10µM*	-1%	-27
Cc1ccc(NC(=S)NC2CC3CCCC(C2)N3Cc2cccs2)cc1 (configuration not stated)	?	?	4%	4.5µM*	24%	-19
COc1ccccc1N1CCN(C(=O)c2c(-c3c(F)cccc3Cl)noc2C)CC1	?	nt	-3%	nt	?	10
